In PubChem BioAssay (NCATS):
Inconclusive results are not listed. The source made the active and inactive calls. Calls follow the shape of the dose curve; as a rule, active = well fitted curve in the direction sought with a large enough effect; inconclusive = small, poorly fitted or top-dose-only effect, or another doubt; inactive = no such curve, though single readings can be large; an effect the other way counts as inactive or inconclusive.

Assays:
[1] = biological target: Voltage-gated inwardly rectifying potassium channel KCNH2 (Homo sapiens) (UniProt Q12809); experiment: qHTS Assay for Small Molecule Inhibitors of the Human hERG Channel Activity (AID 588834);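 also: top concentration of the series differs between compounds; lower thallium flux fluorescence means stronger hERG block; nearly all actives have a fitted effect of over 50% in size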
Voltage-gated inwardly rectifying potassium channel KCNH2 (Homo sapiens), sequence (Q12809 whole entry, looked up): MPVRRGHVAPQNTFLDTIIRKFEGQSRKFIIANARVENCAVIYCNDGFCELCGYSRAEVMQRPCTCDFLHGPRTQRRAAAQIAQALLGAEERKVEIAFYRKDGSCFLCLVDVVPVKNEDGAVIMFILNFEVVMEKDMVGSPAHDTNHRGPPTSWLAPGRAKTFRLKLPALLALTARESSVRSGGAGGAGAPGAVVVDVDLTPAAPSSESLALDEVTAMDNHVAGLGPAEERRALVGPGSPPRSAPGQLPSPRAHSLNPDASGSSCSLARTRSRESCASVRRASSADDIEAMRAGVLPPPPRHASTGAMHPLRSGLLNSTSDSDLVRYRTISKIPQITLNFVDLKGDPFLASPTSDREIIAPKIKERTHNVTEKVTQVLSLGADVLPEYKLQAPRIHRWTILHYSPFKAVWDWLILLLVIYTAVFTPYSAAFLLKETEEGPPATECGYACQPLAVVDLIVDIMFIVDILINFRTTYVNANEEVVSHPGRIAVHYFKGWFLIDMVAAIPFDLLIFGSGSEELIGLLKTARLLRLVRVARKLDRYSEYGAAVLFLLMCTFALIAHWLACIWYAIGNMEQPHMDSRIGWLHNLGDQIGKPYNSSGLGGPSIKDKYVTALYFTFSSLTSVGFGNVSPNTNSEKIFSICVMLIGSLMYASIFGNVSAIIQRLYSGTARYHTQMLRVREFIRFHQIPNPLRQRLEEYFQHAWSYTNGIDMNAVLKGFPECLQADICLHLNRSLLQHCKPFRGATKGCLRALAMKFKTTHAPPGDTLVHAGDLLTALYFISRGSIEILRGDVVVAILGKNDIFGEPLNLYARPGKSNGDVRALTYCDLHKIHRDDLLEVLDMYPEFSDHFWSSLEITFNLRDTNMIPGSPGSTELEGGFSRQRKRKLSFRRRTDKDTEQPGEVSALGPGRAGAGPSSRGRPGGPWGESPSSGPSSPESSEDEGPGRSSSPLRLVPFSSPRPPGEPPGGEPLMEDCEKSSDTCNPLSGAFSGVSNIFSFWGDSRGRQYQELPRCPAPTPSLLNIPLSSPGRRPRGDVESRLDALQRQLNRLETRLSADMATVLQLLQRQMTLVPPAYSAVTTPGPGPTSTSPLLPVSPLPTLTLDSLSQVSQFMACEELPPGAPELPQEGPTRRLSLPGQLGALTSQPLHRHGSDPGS
How it was run: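 U2OS cells transduced with hERG via BacMam (MOI ~100), plated 2000/well, loaded with FluxOR thallium dye, compound ~10 min, then stimulation buffer; fluorescence decrease read kinetically; AC50 from Hill fits.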

[2] = biological target: Luciferin 4-monooxygenase (Photinus pyralis) (UniProt P08659); experiment: Biochemical firefly luciferase enzyme assay for NPC (AID 624030);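 also: purified P. pyralis luciferase at 10 nM with luciferin and ATP substrate; series mostly up to about 59 µM; nearly all actives have a fitted effect of over 70% in size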
Luciferin 4-monooxygenase (Photinus pyralis), sequence (P08659 whole entry, looked up): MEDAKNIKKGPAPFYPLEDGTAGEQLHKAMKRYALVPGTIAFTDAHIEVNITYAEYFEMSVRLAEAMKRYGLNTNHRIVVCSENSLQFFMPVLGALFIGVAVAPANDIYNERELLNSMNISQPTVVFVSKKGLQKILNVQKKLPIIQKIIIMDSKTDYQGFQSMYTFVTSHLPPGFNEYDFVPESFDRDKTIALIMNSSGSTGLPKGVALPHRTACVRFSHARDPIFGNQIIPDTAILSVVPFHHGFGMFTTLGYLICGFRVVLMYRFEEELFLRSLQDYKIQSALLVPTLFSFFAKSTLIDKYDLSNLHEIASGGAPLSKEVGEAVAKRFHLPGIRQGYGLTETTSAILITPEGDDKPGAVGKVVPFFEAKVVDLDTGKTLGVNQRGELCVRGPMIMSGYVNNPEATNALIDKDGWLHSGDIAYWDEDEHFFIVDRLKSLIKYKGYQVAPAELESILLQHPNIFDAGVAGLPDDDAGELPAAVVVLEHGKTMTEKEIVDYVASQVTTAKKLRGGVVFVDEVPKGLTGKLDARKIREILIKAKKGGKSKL
How it was run: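 Direct inhibition of firefly luciferase enzyme (10 nM final, 50 mM Tris Acetate) assessed by luminescence within 5 minutes. Percent activity scaled between DMSO and PTC124 positive control, with concentration-effect curves classified by fit quality and response.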

[3] = S16 Schwann cell viability assay (CellTiter-Glo assay) (AID 624031);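 also: cellular ATP luminescence as a viability measure; series mostly up to about 58 µM; nearly all actives have a fitted effect of over 70% in size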
How it was run: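 Native S16 Schwann cells (rat), serum-containing medium, overnight attachment then 24 h drug exposure at 37 °C/5% CO2. CellTiter-Glo ATP signal; normalized to cell-free and vehicle wells.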

[4] = S16 Schwann cell PMP22 intronic element firefly luciferase assay (AID 624032); also: series mostly up to about 58 µM; nearly all actives have a fitted effect of over 30% in size
How it was run: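 Luciferase reporter of PMP22 intronic-element expression in stably transfected S16 rat Schwann cells, read by ONE-Glo luminescence after 24 h compound exposure at 37 C. Activity scaled between DMSO (0%) and positive-control PTC124; concentration-effect curves quality-classified.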

Measured: Potency

CC(=O)N[C@H]1[C@H]([C@H](O)[C@H](O)CO)OC(C(=O)O)=C[C@@H]1N=C(N)N
inactive: [1]

COc1nccnc1NS(=O)(=O)c1ccc(N)cc1
inactive: all assays above

CNCc1ccccc1
inactive: all assays above

CC(N)CCCC(C)(C)O (centres undefined)
inactive: all assays above

CCCCCC(C)N (centres undefined)
inactive: all assays above

Cc1cc(NC(=O)C2=C(O)c3ccccc3S(=O)(=O)N2C)no1
inactive: [1] | [2] | [3]

Cc1c(I)c(=O)n(-c2ccccc2)n1C
inactive: [1] | [2] | [3]

Cc1ncc(CO)c(CN)c1O
inactive: [1] | [2] | [3]

COc1cc(C(=O)NCCCCCC(=O)O)cc(OC)c1OC
inactive: [1] | [2] | [3]

CC(C(=O)O)c1ccc2c(c1)Cc1cccnc1O2 (centres undefined)
inactive: [1] | [2] | [3]

Cc1c(Cn2ccnc2)c2ccccc2n1CCC(=O)O
inactive: [1] | [2] | [3]

CC(=O)OC[C@H]1O[C@@](COC(C)=O)(O[C@H]2O[C@H](COC(C)=O)[C@@H](OC(C)=O)[C@H](OC(C)=O)[C@H]2OC(C)=O)[C@@H](OC(C)=O)[C@@H]1OC(C)=O
inactive: all assays above

CCc1cccc(CC)c1NC(=O)CN(CC(=O)O)CC(=O)O
inactive: [1] | [2] | [3]

CC(C)CCCC(C)CCCC(C)CCCCC(C)CCCC(C)CCCC(C)C (centres undefined)
inactive: [1] | [2] | [3]

O=c1[nH]c2cc(C(F)(F)F)c(N3CCOCC3)cc2n(CP(=O)(O)O)c1=O
inactive: all assays above
